Experimental data reported in PubChem BioAssay.
Several values for one entry are separate records, joined by “and”; a condition that tells them apart may be missing. Equal values may be shown once. Unmarked numbers belong to inactive results. How the calls were made is not given here.

molecular target: Pantothenate synthetase (Mycobacterium tuberculosis (strain ATCC 25618 / H37Rv)) (UniProt P9WIL5); assay: Coupled enzyme confirmation of inhibitors against recombinant Mtb PanC (AID 375); details: coupled enzyme assay; at 10 µM, active compounds read high;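 further: 0% = full reaction with vehicle and 100% = no enzyme background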
Sequence (P9WIL5 whole entry, looked up): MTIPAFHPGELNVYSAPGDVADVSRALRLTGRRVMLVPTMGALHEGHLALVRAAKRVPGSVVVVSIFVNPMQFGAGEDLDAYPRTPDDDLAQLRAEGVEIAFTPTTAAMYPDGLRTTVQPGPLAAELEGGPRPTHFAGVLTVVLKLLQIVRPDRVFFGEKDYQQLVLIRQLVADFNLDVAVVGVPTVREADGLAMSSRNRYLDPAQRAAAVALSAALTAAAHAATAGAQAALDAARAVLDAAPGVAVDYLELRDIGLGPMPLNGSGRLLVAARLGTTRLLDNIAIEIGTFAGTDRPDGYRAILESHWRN

| SMILES | inhibition |
| --- | --- |
| NC(=O)NC(=O)CSc1cccc(C(F)(F)F)c1 | 0% |
| CCn1c(SCC(=O)Nc2ccc3c(c2)OCO3)nnc1-c1cnccn1 | 0% |
| CCn1cc(S(=O)(=O)CC(=O)Nc2ccc(OC)cc2)c2ccccc21 | 1% |
| CCOc1cc(-c2nc(-c3ccccc3OC)no2)cc(OCC)c1OCC | 12% |
| CC(=O)N(CCN(C(C)=O)c1ccccc1)c1ccccc1 | 0% |
| O=C(Nc1ccc(N2C(=O)C3C4C=CC(C4)C3C2=O)cc1)Nc1nncs1 (stereo not given) | 5% |
| COc1ccc(Cn2nnnc2C(c2cccnc2)N2CCN(c3ccc(O)cc3)CC2)cc1 (stereo not given) | 0% |
| CCOC(=O)C1(CC)NC(c2cccc(F)c2)C2C(=O)N(CC)C(=O)C21 (stereo not given) | 0% |
| COc1cc2nc(N3CCN(C(=O)C4COc5ccccc5O4)CC3)nc(N)c2cc1OC (stereo not given) | 3% |
| CCC(=O)c1ccc(OC(=O)c2ccc(Br)o2)cc1 | 7% |
| COc1ccc(C(=O)Nc2nc(C)c(C(=O)N(C)C)s2)cc1OC | 0% |
| Cc1onc(-c2c(Cl)cccc2Cl)c1C(N)=O | 0% |
| COC(=O)C1(C(F)(F)F)N=C2Sc3ccccc3N2C(N2CCOCC2)=N1 (stereo not given) | 0% |
| CC(C)CCNc1cc(=O)n(C)c(=O)n1C | 0% |
| C(/CCc1ccccc1)=N\n1cnnc1 | 8% |
| Cc1cc(C(=O)N2CCN(c3ncccn3)CC2)cs1 | 4% |
| COc1ccc(Cl)cc1N1CC(c2nc3ccccc3[nH]2)CC1=O (stereo not given) | 6% |
| COc1ccc(NC(=O)CN2CCN(S(=O)(=O)c3ccc(Cl)cc3)CC2)cc1 | 13% |
| CCOC(=O)N1CCN(C(=O)c2ccc(N3C(=O)CCC3=O)cc2)CC1 | 0% |
| Cc1cccc2cc(CN(Cc3nnnn3Cc3ccco3)C3CCCC3)c3nnnn3c12 | 3% |

| SMILES | inhibition |
| --- | --- |
| Cn1nc(C(=O)NC2CCCCCC2)ccc1=O | 0% |
| C=CCn1c(Cc2cccs2)nnc1SCC(=O)Nc1ccc(OC)c(OC)c1 | 0% |
| COC(=O)C1=CN(C(C)C)C=C(C(=O)OC)C1c1cc2c(cc1Br)OCO2 | 0% |
| COc1cc(-c2c(C#N)c(N)nc3c2CCCC3)cc(OC)c1OC | 5% |
| Cc1cccc2cc(CN(CC3CCCO3)C(=O)c3cnccn3)c(=O)[nH]c12 (stereo not given) | 0% |
| COc1ccc(CN2C(=O)CN=C2Nc2ccc(C)cc2C)cc1 | 6% |
| C[C@]12CCC(=O)C=C1CC[C@@H]1[C@@H]2[C@@H](O)C[C@@]2(C)[C@H]1CC[C@]2(O)C(=O)COC(=O)CCC(=O)O | 0% and 2% |
| CCOC(=O)Cc1nnc(NC(=O)c2ncn[nH]2)s1 | 0% |
| CCn1c(=O)n(CC(=O)Nc2cc(OC)ccc2OC)c(=O)c2ccccc21 | 10% |
| Cc1ccc(-c2ccc(=O)n(CCC(=O)NCc3ccccn3)n2)cc1 | 4% |
| COc1ccc(C(C)(C)C)cc1NC(=O)Nc1ccc2c(c1)OCO2 | 5% |
| COc1ccc(NC(=O)N(C2CCCCC2)C2CCN(C(C)C)CC2)c(OC)c1 | 0% |
| COc1ccc(S(=O)(=O)CCC(=O)O)cc1 | 6% |
| Cc1ccccc1NS(=O)(=O)c1cc(S(C)(=O)=O)ccc1Cl | 0% |
| CC[N+](C)(CC)CCOC(=O)C(O)(c1ccccc1)C1CCCCC1 (stereo not given) | 0% |
| COc1ccc(N(C(=O)c2ccco2)C(C(=O)NC2CCCC2)c2ccc(N(C)C)cc2)cc1OC (stereo not given) | 1% |
| CCOCCCNC(=O)c1ccc2c(c1)ncn2C1CCCC1 | 5% |
| CCCSc1nc2c(cnn2-c2ccc(C)cc2)c(=O)[nH]1 | 0% |
| O=C(CSc1nnc(C2COc3ccccc3O2)o1)N1CCCc2ccccc21 (stereo not given) | 0% |
| O=S(=O)(c1ccc(S(=O)(=O)N2CCN3CCCC3C2)cc1)N1CCCC1 (stereo not given) | 0% |
